Laboratory results taken from PubChem BioAssay (Tox21).
Values joined by “and” are separate entries in the source; they are usually repeats but may differ in a detail not shown here. Identical values can stand only once. Records with an inconclusive call do not appear. More than one record can exist for a structure, and the calls need not agree. Active and inactive are the calls of the source. Calls come from the whole dose curve; as a rule, active = well fitted cell-killing curve with a large enough effect in the repeat runs; inconclusive = weak or mixed curves, or effect the other way; inactive = flat fitted curve, though single readings scatter.

Assay: qHTS RealTime-Glo MT Cell Viability Assay in HEK293 cells - 40 hour (AID 1224874); note: nearly all actives have a fitted effect of over 50% in size
Conditions: RealTime-Glo luminescence; max response: active compounds read low
From the text: U.S. Tox21 Program National Center for Advancing Translational Sciences [NCATS] NIH Chemical Genomics Center [NCGC] U.S. Environmental Protection Agency [EPA] National Institutes of Environmental Health Sciences [NIEHS] National Toxicology Program [NTP] U.S. Food and Drug Administration [FDA] Tox21 Assay Overview: Measure of cell viability is critical in the cell-base assay. Analysis of cell viability is necessary for the characterization of cell responses to cytotoxic drugs and environmental stress. A RealTime-Glo MT Cell Viability Assay to monitor cell viability in real time of continues cell culture during 40 hours of compound treatment was used to screen Tox21 10K library compounds in Hek293 cells. The RealTime-Glo MT Cell Viability Assay is a nonlytic, homogeneous, bioluminescent method to measure cell viability in real time using a simple, plate-based method. The assay involves adding NanoLuc luciferase and a cell-permeant prosubstrate to cells in culture. Viable cells reduce the proprietary prosubstrate to generate a substrate for NanoLuc luciferase. This substrate diffuses from cells into the surrounding culture medium, where it is rapidly used by the NanoLuc Enzyme to produce a luminescent signal. The signal correlates with the number of viable cells, making the assay well suited for cytotoxicity studies.
Tox21 Assay Protocol Summary: The mixture of Hek293 cell suspension and reagents were dispensed at 600cells/6 ul/well in 1536-well tissue culture treated black solid bottom plates using a Multidrop dispenser. After the assay plates were incubated at a 37 C/5% CO2 incubator for 5 hours, 23 nL of compounds dissolved in DMSO, positive and negative controls was transferred to the assay plate by a pintool work station. The plates were incubated at 37 C for 40 hours. The luminescence intensity were measured at 0h, 8h, 16h, 24h, 32h and 40h time points using ViewLux plate reader during compound treatment.
% is set by controls: 0 for no effect and ±100 for the full control effect; potency is the fitted concentration of half-maximal effect.

| SMILES | max response | Potency |
| --- | --- | --- |
| CC(=O)Oc1ccc(C(c2ccc(OC(C)=O)cc2)c2ccccn2)cc1 | -20.4% (inactive) | – |
| CCCN1C=CN(C)C1 | -1.14% (inactive) and -1.07% (inactive) | – |
| CN(C)CCCN1c2ccccc2Sc2ccc(Cl)cc21 | – | 21.9 µM (active) and 21.3 µM (active) |
| OC[C@H]1O[C@@H]2O[C@H]3[C@H](O)[C@@H](O)[C@@H](O[C@H]4[C@H](O)[C@@H](O)[C@@H](O[C@H]5[C@H](O)[C@@H](O)[C@@H](O[C@H]6[C@H](O)[C@@H](O)[C@@H](O[C@H]7[C@H](O)[C@@H](O)[C@@H](O[C@H]1[C@H](O)[C@H]2O)O[C@@H]7CO)O[C@@H]6CO)O[C@@H]5CO)O[C@@H]4CO)O[C@@H]3CO | -4.99% (inactive) and 23.3% (inactive) | – |
| c1ccc2c(c1)ccc1cc3c(ccc4ccccc43)cc12 | 16% (inactive) and 7.61% (inactive) | – |
| CN(C)/N=N/c1nc[nH]c1C(N)=O | -18.2% (inactive) and -3.15% (inactive) | – |
| CNC[C@H](O)c1ccc(O)c(O)c1 | 2.12% (inactive) and 11.8% (inactive) | – |
| Cc1ccc(N)c([N+](=O)[O-])c1 | 2.67% (inactive) and 2.77% (inactive) | – |
| C=CC(C)(O)CCC=C(C)C (stereo not given) | 3.03% (inactive) and 9.35% (inactive) | – |
| CN1CCOCC1 | 8.86% (inactive) and 4.46% (inactive) | – |
| Nc1ccc(O)c(N)c1 | -10.8% (inactive) and -11.4% (inactive) | – |
| c1ccc2ncccc2c1 | -2.01% (inactive) and 11.7% (inactive) | – |
| C=C[C@H]1CN2CC[C@H]1C[C@H]2[C@H](O)c1ccnc2ccc(OC)cc12 | -26.3% (inactive) and -11.8% (inactive) | – |
| Nc1cc([N+](=O)[O-])ccc1C(=O)O | 9.73% (inactive) and 6.1% (inactive) | – |
| O=C(O)CCCC(=O)O | -2.98% (inactive) and 4.62% (inactive) | – |
| C=C[Si](OCCOC)(OCCOC)OCCOC | 5.17% (inactive) and 4.57% (inactive) | – |
| COc1cc([C@H]2Oc3cc([C@H]4Oc5cc(O)cc(O)c5C(=O)[C@@H]4O)ccc3O[C@@H]2CO)ccc1O | -16.5% (inactive) | – |
| CC1(C)OC(=O)NC1=O | -4.09% (inactive) and 7.44% (inactive) | – |

| SMILES | max response | Potency |
| --- | --- | --- |
| CCO[Si](CCCNC(N)=O)(OCC)OCC | -7.6% (inactive) and 2.5% (inactive) | – |
| Cc1ccc(C(C)(C)C)cc1 | 0.538% (inactive) | – |
| CC(C)(C)c1cccc(C(C)(C)C)c1O | 1.57% (inactive) | 21.4 µM (active) |
| Cc1ccc([N+](=O)[O-])c(C)c1 | -10.8% (inactive) | 38.9 µM (active) |
| CC1(C)C(C=C(Cl)Cl)C1C(=O)OCc1cccc(Oc2ccccc2)c1 (stereo not given) | -20.8% (inactive) and -17.3% (inactive) | – |
| CCCCCCCCCCCCO | -4.3% (inactive) and -1.21% (inactive) | – |
| Nc1ccc2c(O)cc(S(=O)(=O)O)cc2c1 | – | 6.17 µM (active) |
| CC(=O)[C@H]1CC[C@H]2[C@@H]3CC=C4C[C@@H](O)CC[C@]4(C)[C@H]3CC[C@]12C | -23.7% (inactive) | – |
| COc1ccc2nc(N)sc2c1 | 7.94% (inactive) | – |
| O=C1OC2(c3ccccc31)c1cc(I)c(O)c(I)c1Oc1c2cc(I)c(O)c1I | -20.2% (inactive) | 49.1 µM (active) |
| CCOC(=O)C(C)Oc1ccc(Oc2cnc3cc(Cl)ccc3n2)cc1 (stereo not given) | -24.7% (inactive) | 44.7 µM (active) |
| CN(C)C | 3.08% (inactive) and -9.36% (inactive) | – |
| Cc1cccc(Nc2ccccc2C(=O)O)c1C | -11.8% (inactive) and 1.92% (inactive) | – |
| CC(=O)[C@@]1(O)CC[C@H]2[C@@H]3C[C@H](C)C4=CC(=O)C=C[C@]4(C)[C@@]3(F)[C@@H](O)C[C@@]21C | -3.14% (inactive) | 19.5 µM (active) |
| CCCCCC1C(=O)CCC1CC(=O)OC (stereo not given) | 0.863% (inactive) and -10.7% (inactive) | – |
| O=C(O)CCCCCCCCCCCC(=O)O | 7.31% (inactive) | – |
| c1ccc2c(c1)ccc1ncccc12 | -12% (inactive) and -17.1% (inactive) | – |
